This is an account of results in the supplement of paper PMC3342239.

Where a name gives a salt, the structure may show the parent alone.

The first experiment relates to Saccharomyces cerevisiae. The experiment is described as follows: fraction of cells in G1 phase (DNA content, flow cytometry); higher = more cells with unreplicated DNA (G1 delay). The note with it: temperature: 30 C; YPD; BY4741 PDR5+ SNQ2+; drug added to: actively dividing cells; 4.33 h. The method, then:
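S. cerevisiae cultures in YPD at 30°C were treated with each drug of the Enzo FDA-approved library at 20 µg/ml (final µM given per drug). Cells were fixed after 6–7 h (S1) or 6 h (S2), or after 4.33 h for BY4741 (S3), then stained with SYTOX Green. %G1 is the Dean-Jett-Fox G1 peak area divided by the G1+G2/M peak areas, written as a fraction and averaged over at least two independent experiments. DMSO reference: mean ~0.49; >0.60 is called High G1 and <0.3876 Low G1. Scale: lower means mitotic delay.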
With `CNCCC(Oc1ccc(C(F)(F)F)cc1)c1ccccc1` (stereo not given) [Fluoxetine HCl] (64.655 µM), the “fraction of cells in G1 phase” value was 0.43.

Regarding `NC1CCN(c2c(F)cc3c(=O)c(C(=O)O)cn(C4CC4)c3c2Cl)C1` (stereo not given) [Clinafloxacin HCl] (54.6755 µM), the “fraction of cells in G1 phase” value was found to be 0.359.

As for `CC(C)C(=O)c1c(C(C)C)nn2ccccc12` [Ibudilast] (86.8386 µM), the “fraction of cells in G1 phase” value was determined as 0.462.

`CC(C(O)c1ccc(O)cc1)N1CCC(Cc2ccccc2)CC1` (stereo not given) [Ifenprodil] (61.4525 µM): the “fraction of cells in G1 phase” value came to 0.41.

Still in this experiment, the particulars now being: temperature: 30 C; YPD; JTY2953 pdr5 snq2 (sensitized); drug added to: actively dividing cells; 6 h.
Take `Clc1ccc(Nc2nnc(Cc3ccncc3)c3ccccc23)cc1` [Vatalanib] (57.6664 µM): the “fraction of cells in G1 phase” value is 0.691.

For `CCC(C)(C)C(=O)O[C@H]1C[C@@H](C)C=C2C=C[C@H](C)[C@H](CC[C@@H]3C[C@@H](O)CC(=O)O3)[C@H]21` [Simvastatin] (47.7808 µM), the “fraction of cells in G1 phase” value worked out at 0.354.

With `CCN(CC)CCOc1ccc(C(=C(Cl)c2ccccc2)c2ccccc2)cc1` [Clomiphene citrate] (49.2645 µM), the “fraction of cells in G1 phase” value amounted to 0.388.

Consider `CC[C@H](c1ccc(O)cc1)[C@@H](CC)c1ccc(O)cc1` [Hexestrol] (73.9714 µM), for which the “fraction of cells in G1 phase” value came out at 0.481.

For `CC(C)C(=O)c1c(C(C)C)nn2ccccc12` [Ibudilast] (86.8386 µM), the “fraction of cells in G1 phase” value is 0.698.

For `CC(C(O)c1ccc(O)cc1)N1CCC(Cc2ccccc2)CC1` (stereo not given) [Ifenprodil] (61.4525 µM), the “fraction of cells in G1 phase” value stood at 0.694.

The experiment is the same for the next values; noted with them: temperature: 30 C; YPD; JTY2953 pdr5 snq2 (sensitized); drug added to: cultures diluted from stationary phase; 6-7 h.
Regarding `Clc1ccc(Nc2nnc(Cc3ccncc3)c3ccccc23)cc1` [Vatalanib] (57.6664 µM), the “fraction of cells in G1 phase” value came to 0.699.

In the case of `N=c1ccn2c(n1)O[C@H]1[C@H](O)[C@@H](CO)O[C@H]12` [Cyclocytidine HCl] (88.8077 µM), the “fraction of cells in G1 phase” value is 0.484.

Regarding `CC#CCC(C)[C@H](O)/C=C/[C@@H]1[C@H]2C/C(=C/CCCC(=O)O)C[C@H]2C[C@H]1O` (stereo not given in full) [Iloprost] (55.4788 µM), the “fraction of cells in G1 phase” value worked out at 0.481.

Take `CC[C@H]1OC(=O)[C@H](C)[C@@H](O[C@H]2C[C@@](C)(OC)[C@@H](O)[C@H](C)O2)[C@H](C)[C@@H](O[C@@H]2O[C@H](C)C[C@H](N(C)C)[C@H]2O)[C@](C)(O)C[C@@H](C)CN(C)[C@H](C)[C@@H](O)[C@]1(C)O` [Azithromycin] (26.7021 µM): the “fraction of cells in G1 phase” value came out at 0.471.

As for `C[C@]12CC[C@@H]3c4ccc(O)cc4CC[C@H]3[C@@H]1CCC2=O` [Estrone] (73.9714 µM), the “fraction of cells in G1 phase” value was 0.508.

With `Cc1ncc([N+](=O)[O-])n1CC(C)O` (stereo not given) [Secnidazole] (108.001 µM), the “fraction of cells in G1 phase” value is 0.48.

On to `C[N+](C)(C)CCOC(N)=O` [Carbamylcholine Cl] (135.871 µM), for which the “fraction of cells in G1 phase” value is 0.506.

Consider `CNCCC(Oc1ccc(C(F)(F)F)cc1)c1ccccc1` (stereo not given) [Fluoxetine HCl] (64.655 µM), for which the “fraction of cells in G1 phase” value turned out to be 0.17.

As to `COCc1c(C(C)C)nc(C(C)C)c(/C=C/[C@@H](O)C[C@@H](O)CC(=O)O)c1-c1ccc(F)cc1` [Cerivastatin] (43.5196 µM), the “fraction of cells in G1 phase” value is 0.448.

Take `CC(C[N+](C)(C)C)OC(N)=O` (stereo not drawn) [Carbamyl-beta-methylcholine Cl] (124.05 µM): the “fraction of cells in G1 phase” value turned out to be 0.5.

As for `COc1cc2c3cc1Oc1cc(ccc1O)C[C@@H]1c4c(cc(OC)c(O)c4Oc4ccc(cc4)C[C@@H]3N(C)CC2)CC[N+]1(C)C` [Tubocurarine Cl  (+)] (32.8004 µM), the “fraction of cells in G1 phase” value is 0.464.

On to `NC1CCN(c2c(F)cc3c(=O)c(C(=O)O)cn(C4CC4)c3c2Cl)C1` (stereo not given) [Clinafloxacin HCl] (54.6755 µM), for which the “fraction of cells in G1 phase” value worked out at 0.254.

As to `COCCc1ccc(OCC(O)CNC(C)C)cc1` (stereo not given) [Metoprolol tartrate] (74.8023 µM), the “fraction of cells in G1 phase” value worked out at 0.491.

With `NC(CO)C(=O)NNCc1ccc(O)c(O)c1O` (stereo not given) [Benserazide HCl] (77.7459 µM), the “fraction of cells in G1 phase” value was found to be 0.514.

With `O=C(CCCN1CCN(c2ccccn2)CC1)c1ccc(F)cc1` [Azaperone] (61.0864 µM), the “fraction of cells in G1 phase” value stood at 0.582.

Take `CC(C)CN(C[C@@H](O)[C@H](Cc1ccccc1)NC(=O)O[C@H]1CCOC1)S(=O)(=O)c1ccc(N)cc1` [Amprenavir] (39.554 µM): the “fraction of cells in G1 phase” value came out at 0.472.

Turning to `CN1C(C(=O)Nc2ccccn2)=C(O)c2ccccc2S1(=O)=O` [Piroxicam] (60.3587 µM), the “fraction of cells in G1 phase” value came to 0.505.

As for `CCC(C)(C)C(=O)O[C@H]1C[C@@H](C)C=C2C=C[C@H](C)[C@H](CC[C@@H]3C[C@@H](O)CC(=O)O3)[C@H]21` [Simvastatin] (47.7808 µM), the “fraction of cells in G1 phase” value was 0.879.

Consider `CCC(NC(C)C)C(O)c1ccc(O)c2[nH]c(=O)ccc12` (stereo not given) [Procaterol hcl] (68.8787 µM), for which the “fraction of cells in G1 phase” value came out at 0.526.

Take `CCN(CC)CCOc1ccc(C(=C(Cl)c2ccccc2)c2ccccc2)cc1` [Clomiphene citrate] (49.2645 µM): the “fraction of cells in G1 phase” value is 0.88.

In the case of `CC[C@H](c1ccc(O)cc1)[C@@H](CC)c1ccc(O)cc1` [Hexestrol] (73.9714 µM), the “fraction of cells in G1 phase” value came out at 0.895.

Turning to `COc1cc2nc(N3CCN(C(=O)c4ccco4)CC3)nc(N)c2cc1OC` [Prazosin HCl] (47.6417 µM), the “fraction of cells in G1 phase” value came out at 0.487.

Take `CC(C)C(=O)c1c(C(C)C)nn2ccccc12` [Ibudilast] (86.8386 µM): the “fraction of cells in G1 phase” value turned out to be 0.604.

Take `CC(C)NCC(O)c1ccc2ccccc2c1` (stereo not given) [Pronethalol HCl] (87.2126 µM): the “fraction of cells in G1 phase” value came out at 0.502.

For the compound `CCC(=O)O[C@@H](O[P@](=O)(CCCCc1ccccc1)CC(=O)N1C[C@H](C2CCCCC2)C[C@H]1C(=O)O)C(C)C` [Fosinopril] (35.4813 µM), the “fraction of cells in G1 phase” value was 0.501.

Turning to `CCN(CC)C(=O)/C(C#N)=C/c1cc(O)c(O)c([N+](=O)[O-])c1` [Entacapone] (65.5109 µM), the “fraction of cells in G1 phase” value was 0.508.

Consider `O=C(c1ccc(F)cc1)C1CCN(CCn2c(=O)[nH]c3ccccc3c2=O)CC1` [Ketanserin tartrate] (50.5769 µM), for which the “fraction of cells in G1 phase” value worked out at 0.475.

Turning to `CC(C(O)c1ccc(O)cc1)N1CCC(Cc2ccccc2)CC1` (stereo not given) [Ifenprodil] (61.4525 µM), the “fraction of cells in G1 phase” value came to 0.61.

As to `NS(=O)(=O)c1cc(C(=O)O)c(NCc2ccco2)cc1Cl` [Furosemide] (60.4688 µM), the “fraction of cells in G1 phase” value came out at 0.459.

As to `CC(C)(CO)[C@@H](O)C(=O)NCCC(=O)O` [Pantothenic acid] (91.2244 µM), the “fraction of cells in G1 phase” value stood at 0.484.
